# Tests used:
# Assay in all cases: DAPPL (digital affinity profiling via proximity ligation, sequencing); 10 mM Tris-HCl pH 7.5, 50 mM NaCl, 1 mM DTT, 4% glycerol, room temperature, 30 min; GST-TFs on glutathione beads, 16-mer random dsDNA library, 0.1% formaldehyde crosslink after washing; high values mean tight binding
# FEV = biological target: T1, FEV (Homo sapiens, UniProt Q99581 1-238); details: protein: recombinant; tags: N-terminal GST; dsDNA, one strand shown
# T1 sequence: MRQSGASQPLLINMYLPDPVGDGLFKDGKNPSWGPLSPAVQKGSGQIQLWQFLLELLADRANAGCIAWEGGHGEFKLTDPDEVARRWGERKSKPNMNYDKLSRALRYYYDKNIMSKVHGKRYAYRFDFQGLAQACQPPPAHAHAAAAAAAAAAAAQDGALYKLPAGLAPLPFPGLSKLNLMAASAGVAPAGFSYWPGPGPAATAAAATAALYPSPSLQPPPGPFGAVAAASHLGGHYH
# How it was run: (§1)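 In yeast, human transcription factors were expressed with a GST fusion, then pulled down on glutathione beads and given DNA barcodes. Pooled with a tag-only sample, they were exposed to 200 nmole of a 16-mer random double-stranded DNA library (Tris/NaCl/DTT/glycerol buffer, room temperature, 30 min), washed, crosslinked with 0.1% formaldehyde, proximity-ligated using BsaI/T4 ligase for 1 h at 37 °C, PCR-amplified and read on an Illumina NextSeq500. Each hexamer's frequency of reads for a factor, divided by the matching frequency for the tag-only sample, gives the binding signal.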
# ETV5 = ETV5 (Homo sapiens, UniProt P41161 1-510); details: protein: recombinant; tags: N-terminal GST; dsDNA, one strand shown
# How it was run: as §1
# HSF1 = HSF1 (Homo sapiens, UniProt Q00613 1-529); details: protein: recombinant; tags: N-terminal GST; chain copies: 3; dsDNA, one strand shown
# How it was run: as §1
# SPIC = biological target: T2, SPIC (Homo sapiens, UniProt Q8N5J4 1-248); details: protein: recombinant; tags: N-terminal GST; dsDNA, one strand shown
# T2 sequence: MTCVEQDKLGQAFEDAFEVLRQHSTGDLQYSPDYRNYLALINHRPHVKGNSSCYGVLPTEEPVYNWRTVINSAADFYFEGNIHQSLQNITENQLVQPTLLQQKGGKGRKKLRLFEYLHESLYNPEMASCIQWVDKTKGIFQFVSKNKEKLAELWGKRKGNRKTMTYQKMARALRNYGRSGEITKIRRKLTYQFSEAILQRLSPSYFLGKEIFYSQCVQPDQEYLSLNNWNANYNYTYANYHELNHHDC
# How it was run: as §1
# ELF4 = ELF4 (Homo sapiens, UniProt Q99607 1-663); details: protein: recombinant; tags: N-terminal GST; dsDNA, one strand shown
# How it was run: as §1
# ETV1 = ETV1 (Homo sapiens, UniProt P50549 1-477); details: protein: recombinant; tags: N-terminal GST; dsDNA, one strand shown
# How it was run: as §1
# ERF = biological target: T3, ERF (Homo sapiens, UniProt P50548 1-548); details: protein: recombinant; tags: N-terminal GST; dsDNA, one strand shown
# T3 sequence: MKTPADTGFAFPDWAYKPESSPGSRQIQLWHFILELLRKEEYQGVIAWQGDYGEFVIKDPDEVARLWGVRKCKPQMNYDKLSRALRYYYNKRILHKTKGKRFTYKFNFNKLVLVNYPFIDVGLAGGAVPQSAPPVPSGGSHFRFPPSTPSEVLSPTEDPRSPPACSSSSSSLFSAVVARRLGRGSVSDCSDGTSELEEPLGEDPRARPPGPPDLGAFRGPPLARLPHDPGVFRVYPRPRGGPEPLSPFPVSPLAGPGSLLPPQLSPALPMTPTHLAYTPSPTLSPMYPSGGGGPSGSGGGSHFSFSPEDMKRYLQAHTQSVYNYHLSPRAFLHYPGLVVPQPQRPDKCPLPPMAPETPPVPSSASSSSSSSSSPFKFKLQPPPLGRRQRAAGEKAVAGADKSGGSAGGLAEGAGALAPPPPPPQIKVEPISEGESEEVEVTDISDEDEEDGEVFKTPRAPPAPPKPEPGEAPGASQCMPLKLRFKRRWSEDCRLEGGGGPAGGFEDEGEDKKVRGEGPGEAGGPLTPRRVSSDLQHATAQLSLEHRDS
# How it was run: as §1
# ETV3L = biological target: T4, ETV3L (Homo sapiens, UniProt Q6ZN32 1-361); details: protein: recombinant; tags: N-terminal GST; dsDNA, one strand shown
# T4 sequence: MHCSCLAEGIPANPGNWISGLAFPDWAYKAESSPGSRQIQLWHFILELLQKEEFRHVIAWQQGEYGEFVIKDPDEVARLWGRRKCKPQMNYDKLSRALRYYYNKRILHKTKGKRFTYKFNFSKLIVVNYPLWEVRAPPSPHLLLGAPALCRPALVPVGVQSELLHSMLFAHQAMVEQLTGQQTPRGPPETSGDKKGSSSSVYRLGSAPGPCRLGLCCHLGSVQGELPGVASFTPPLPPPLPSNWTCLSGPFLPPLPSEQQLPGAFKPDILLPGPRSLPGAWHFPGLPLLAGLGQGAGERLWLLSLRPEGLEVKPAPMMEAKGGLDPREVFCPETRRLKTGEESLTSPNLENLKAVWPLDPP
# How it was run: as §1
# ETS2 = biological target: T5, ETS2 (Homo sapiens, UniProt P15036 1-469); details: protein: recombinant; tags: N-terminal GST; dsDNA, one strand shown
# T5 sequence: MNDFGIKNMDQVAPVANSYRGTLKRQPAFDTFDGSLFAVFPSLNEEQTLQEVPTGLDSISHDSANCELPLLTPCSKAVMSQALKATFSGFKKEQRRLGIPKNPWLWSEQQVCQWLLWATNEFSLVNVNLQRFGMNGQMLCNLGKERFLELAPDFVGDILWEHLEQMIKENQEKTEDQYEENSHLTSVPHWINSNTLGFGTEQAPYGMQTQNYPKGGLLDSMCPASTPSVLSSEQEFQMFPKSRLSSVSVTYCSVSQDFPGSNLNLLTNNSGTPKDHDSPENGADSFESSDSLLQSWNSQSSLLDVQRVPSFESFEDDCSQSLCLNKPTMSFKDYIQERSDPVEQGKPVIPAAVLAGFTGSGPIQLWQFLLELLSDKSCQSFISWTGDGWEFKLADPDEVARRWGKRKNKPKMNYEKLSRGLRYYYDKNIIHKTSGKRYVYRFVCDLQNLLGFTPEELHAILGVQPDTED
# How it was run: as §1
# SPDEF = biological target: T6, SPDEF (Homo sapiens, UniProt O95238 1-335); details: protein: recombinant; tags: N-terminal GST; dsDNA, one strand shown
# T6 sequence: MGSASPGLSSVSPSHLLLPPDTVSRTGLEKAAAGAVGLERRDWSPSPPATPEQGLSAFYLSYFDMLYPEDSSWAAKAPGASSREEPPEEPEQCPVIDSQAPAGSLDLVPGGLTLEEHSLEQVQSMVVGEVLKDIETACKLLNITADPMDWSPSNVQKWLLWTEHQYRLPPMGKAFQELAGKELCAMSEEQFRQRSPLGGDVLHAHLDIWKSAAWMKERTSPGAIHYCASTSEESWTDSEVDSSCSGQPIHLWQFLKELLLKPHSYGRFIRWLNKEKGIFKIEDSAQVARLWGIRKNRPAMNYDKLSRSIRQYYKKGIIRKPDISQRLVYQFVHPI
# How it was run: as §1
# ETV7 = biological target: T7, ETV7 (Homo sapiens, UniProt Q9Y603 1-341); details: protein: recombinant; tags: N-terminal GST; dsDNA, one strand shown
# T7 sequence: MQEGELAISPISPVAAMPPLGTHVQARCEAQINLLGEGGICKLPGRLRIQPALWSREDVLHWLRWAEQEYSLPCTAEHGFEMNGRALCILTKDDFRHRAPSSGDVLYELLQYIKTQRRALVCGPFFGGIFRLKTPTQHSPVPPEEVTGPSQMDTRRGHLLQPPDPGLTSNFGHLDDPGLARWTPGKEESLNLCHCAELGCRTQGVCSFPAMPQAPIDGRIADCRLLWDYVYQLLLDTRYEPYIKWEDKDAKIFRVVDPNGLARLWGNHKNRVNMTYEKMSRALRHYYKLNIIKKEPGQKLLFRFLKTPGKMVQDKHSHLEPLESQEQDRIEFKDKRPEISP
# How it was run: as §1
# ELF5 = biological target: T8, ELF5 (Homo sapiens, UniProt Q9UKW6-2 1-255); details: protein: recombinant; tags: N-terminal GST; dsDNA, one strand shown
# T8 sequence: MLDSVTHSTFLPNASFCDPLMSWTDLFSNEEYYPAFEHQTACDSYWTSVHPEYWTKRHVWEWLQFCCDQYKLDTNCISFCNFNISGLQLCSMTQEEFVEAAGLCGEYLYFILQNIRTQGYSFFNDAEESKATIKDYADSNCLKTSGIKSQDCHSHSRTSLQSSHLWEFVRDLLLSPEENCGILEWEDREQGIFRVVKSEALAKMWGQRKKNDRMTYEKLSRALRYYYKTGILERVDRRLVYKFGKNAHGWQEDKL
# How it was run: as §1
# ETV3 = biological target: T9, ETV3 (Homo sapiens, UniProt P41162-2 1-143); details: protein: recombinant; tags: N-terminal GST; dsDNA, one strand shown
# T9 sequence: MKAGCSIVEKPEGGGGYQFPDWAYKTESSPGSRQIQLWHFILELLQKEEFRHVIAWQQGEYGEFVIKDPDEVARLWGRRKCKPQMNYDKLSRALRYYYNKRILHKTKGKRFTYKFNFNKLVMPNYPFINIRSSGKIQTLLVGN
# How it was run: as §1
# ETV6 = ETV6 (Homo sapiens, UniProt P41212 1-452); details: protein: recombinant; tags: N-terminal GST; dsDNA, one strand shown
# How it was run: as §1
# ELK4 = biological target: T10, ELK4 (Homo sapiens, UniProt P28324-2 1-405); details: protein: recombinant; tags: N-terminal GST; dsDNA, one strand shown
# T10 sequence: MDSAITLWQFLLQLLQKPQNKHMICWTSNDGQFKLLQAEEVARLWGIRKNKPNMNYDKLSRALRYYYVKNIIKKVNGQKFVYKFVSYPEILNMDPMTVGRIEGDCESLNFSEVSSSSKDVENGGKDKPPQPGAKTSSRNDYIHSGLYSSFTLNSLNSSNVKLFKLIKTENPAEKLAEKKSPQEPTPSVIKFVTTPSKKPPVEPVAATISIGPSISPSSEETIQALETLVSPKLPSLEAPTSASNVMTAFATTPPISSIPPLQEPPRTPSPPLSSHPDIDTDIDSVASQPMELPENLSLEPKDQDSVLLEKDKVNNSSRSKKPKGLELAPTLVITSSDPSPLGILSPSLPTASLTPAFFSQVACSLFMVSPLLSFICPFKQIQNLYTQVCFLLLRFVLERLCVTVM
# How it was run: as §1
# CRX = CRX (Homo sapiens, UniProt O43186 1-299); details: protein: recombinant; tags: N-terminal GST; dsDNA, one strand shown
# How it was run: as §1
# ETV2 = biological target: T11, ETV2 (Homo sapiens, UniProt O00321 1-342); details: protein: recombinant; tags: N-terminal GST; dsDNA, one strand shown
# T11 sequence: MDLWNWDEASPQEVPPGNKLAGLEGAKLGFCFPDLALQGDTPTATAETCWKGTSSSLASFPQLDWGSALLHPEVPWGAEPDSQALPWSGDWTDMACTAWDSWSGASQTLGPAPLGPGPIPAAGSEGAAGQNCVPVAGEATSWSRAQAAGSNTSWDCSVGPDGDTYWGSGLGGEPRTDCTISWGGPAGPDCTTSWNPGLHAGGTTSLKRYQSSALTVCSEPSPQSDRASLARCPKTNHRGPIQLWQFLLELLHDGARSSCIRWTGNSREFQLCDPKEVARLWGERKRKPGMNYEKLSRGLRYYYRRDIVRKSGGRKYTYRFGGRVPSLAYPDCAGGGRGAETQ
# How it was run: as §1
# Sequence of HSF1 (Q00613 whole entry): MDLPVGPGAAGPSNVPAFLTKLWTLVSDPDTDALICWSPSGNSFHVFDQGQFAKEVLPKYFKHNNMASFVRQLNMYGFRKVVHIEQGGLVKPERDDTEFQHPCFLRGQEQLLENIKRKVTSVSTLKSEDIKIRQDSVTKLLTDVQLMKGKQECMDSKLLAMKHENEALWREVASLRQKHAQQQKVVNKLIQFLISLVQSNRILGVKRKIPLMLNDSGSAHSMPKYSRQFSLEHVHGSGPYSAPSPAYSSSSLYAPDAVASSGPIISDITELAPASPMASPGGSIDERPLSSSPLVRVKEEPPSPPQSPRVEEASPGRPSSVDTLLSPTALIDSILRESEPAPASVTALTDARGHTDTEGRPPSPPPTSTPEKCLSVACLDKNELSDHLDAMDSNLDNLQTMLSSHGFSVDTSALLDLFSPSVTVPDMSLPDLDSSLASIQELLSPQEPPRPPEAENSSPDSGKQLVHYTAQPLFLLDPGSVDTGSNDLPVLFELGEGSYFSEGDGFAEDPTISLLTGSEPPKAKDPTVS
# Sequence of ETV5 (P41161 whole entry): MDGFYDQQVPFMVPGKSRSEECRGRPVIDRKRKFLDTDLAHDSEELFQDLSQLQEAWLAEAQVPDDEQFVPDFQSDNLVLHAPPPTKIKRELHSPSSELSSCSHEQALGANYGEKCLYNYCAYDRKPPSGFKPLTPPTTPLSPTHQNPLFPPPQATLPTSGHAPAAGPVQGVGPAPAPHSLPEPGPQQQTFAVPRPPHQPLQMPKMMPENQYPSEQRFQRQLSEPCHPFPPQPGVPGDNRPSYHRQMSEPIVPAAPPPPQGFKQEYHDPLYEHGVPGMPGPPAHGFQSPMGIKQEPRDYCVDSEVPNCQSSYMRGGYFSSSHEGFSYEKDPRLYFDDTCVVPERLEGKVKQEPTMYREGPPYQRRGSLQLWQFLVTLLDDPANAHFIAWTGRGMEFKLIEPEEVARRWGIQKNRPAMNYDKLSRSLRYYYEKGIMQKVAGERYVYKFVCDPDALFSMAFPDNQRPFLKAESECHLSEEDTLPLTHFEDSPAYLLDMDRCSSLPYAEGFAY
# Sequence of ETV6 (P41212 whole entry): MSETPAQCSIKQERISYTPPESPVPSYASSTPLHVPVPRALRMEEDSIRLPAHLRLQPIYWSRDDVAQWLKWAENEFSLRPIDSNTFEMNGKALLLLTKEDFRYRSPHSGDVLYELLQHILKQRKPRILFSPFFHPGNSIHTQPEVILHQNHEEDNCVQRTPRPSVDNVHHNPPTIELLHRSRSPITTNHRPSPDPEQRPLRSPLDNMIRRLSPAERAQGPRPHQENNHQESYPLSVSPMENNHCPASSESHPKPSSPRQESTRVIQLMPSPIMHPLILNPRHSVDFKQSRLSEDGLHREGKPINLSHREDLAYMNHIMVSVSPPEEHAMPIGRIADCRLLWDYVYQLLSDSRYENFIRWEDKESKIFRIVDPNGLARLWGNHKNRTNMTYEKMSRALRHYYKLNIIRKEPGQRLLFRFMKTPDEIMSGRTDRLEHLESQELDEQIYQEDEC
# Sequence of ETV1 (P50549 whole entry): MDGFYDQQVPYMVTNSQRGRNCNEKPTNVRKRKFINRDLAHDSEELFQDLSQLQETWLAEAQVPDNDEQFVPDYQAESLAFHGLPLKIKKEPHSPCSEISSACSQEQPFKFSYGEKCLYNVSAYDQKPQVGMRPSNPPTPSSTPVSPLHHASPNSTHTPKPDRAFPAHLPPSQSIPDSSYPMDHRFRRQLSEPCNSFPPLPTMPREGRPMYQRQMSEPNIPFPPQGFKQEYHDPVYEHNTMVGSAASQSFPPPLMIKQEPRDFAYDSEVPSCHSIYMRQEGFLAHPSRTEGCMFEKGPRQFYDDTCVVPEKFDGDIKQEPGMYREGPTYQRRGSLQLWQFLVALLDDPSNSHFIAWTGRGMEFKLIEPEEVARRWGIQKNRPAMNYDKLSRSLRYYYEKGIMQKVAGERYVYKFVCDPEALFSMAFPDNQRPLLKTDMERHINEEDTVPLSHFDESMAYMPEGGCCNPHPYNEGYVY
# Sequence of ELF4 (Q99607 whole entry): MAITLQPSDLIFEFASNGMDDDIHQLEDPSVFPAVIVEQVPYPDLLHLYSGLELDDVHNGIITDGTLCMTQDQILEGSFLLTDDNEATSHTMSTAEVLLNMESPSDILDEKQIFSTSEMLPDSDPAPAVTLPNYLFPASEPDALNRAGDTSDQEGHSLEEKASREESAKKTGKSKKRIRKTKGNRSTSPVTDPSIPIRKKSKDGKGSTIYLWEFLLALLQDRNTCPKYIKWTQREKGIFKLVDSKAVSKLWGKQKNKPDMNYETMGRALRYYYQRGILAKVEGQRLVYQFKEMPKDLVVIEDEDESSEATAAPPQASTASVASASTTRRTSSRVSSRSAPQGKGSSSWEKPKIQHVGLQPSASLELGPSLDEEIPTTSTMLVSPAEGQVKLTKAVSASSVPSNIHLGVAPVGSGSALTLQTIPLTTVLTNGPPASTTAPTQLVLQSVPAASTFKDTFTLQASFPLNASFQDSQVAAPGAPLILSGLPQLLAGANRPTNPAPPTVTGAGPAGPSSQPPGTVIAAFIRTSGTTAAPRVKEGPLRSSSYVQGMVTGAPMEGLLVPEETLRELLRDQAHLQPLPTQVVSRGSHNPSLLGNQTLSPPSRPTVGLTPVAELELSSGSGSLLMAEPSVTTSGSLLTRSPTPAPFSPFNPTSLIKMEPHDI
# Sequence of CRX (O43186 whole entry): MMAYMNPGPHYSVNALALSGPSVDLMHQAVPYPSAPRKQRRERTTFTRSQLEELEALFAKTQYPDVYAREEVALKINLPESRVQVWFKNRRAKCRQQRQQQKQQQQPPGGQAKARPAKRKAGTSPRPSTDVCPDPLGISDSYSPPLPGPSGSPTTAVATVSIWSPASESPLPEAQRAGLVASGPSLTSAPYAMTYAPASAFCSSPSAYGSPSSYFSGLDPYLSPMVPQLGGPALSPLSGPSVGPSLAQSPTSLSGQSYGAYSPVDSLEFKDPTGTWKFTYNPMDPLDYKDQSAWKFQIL
Sequence,binding signal (FEV),binding signal (ETV5),binding signal (HSF1),binding signal (SPIC),binding signal (ELF4),binding signal (ETV1),binding signal (ERF),binding signal (ETV3L),binding signal (ETS2),binding signal (SPDEF),binding signal (ETV7),binding signal (ELF5),binding signal (ETV3),binding signal (ETV6),binding signal (ELK4),binding signal (CRX),binding signal (ETV2)
CTCGTG,"1.05 fold enrichment (6-mer frequency, TF over GST control)","1.03 fold enrichment (6-mer frequency, TF over GST control)","1.18 fold enrichment (6-mer frequency, TF over GST control)","1.03 fold enrichment (6-mer frequency, TF over GST control)","1.21 fold enrichment (6-mer frequency, TF over GST control)","1.18 fold enrichment (6-mer frequency, TF over GST control)","1.12 fold enrichment (6-mer frequency, TF over GST control)","1.01 fold enrichment (6-mer frequency, TF over GST control)","1.13 fold enrichment (6-mer frequency, TF over GST control)","1.07 fold enrichment (6-mer frequency, TF over GST control)","1.12 fold enrichment (6-mer frequency, TF over GST control)","1.11 fold enrichment (6-mer frequency, TF over GST control)","1.08 fold enrichment (6-mer frequency, TF over GST control)","1.02 fold enrichment (6-mer frequency, TF over GST control)",–,–,–
TGGATT,–,"1.06 fold enrichment (6-mer frequency, TF over GST control)","1.85 fold enrichment (6-mer frequency, TF over GST control)","1.07 fold enrichment (6-mer frequency, TF over GST control)",–,–,–,"1.05 fold enrichment (6-mer frequency, TF over GST control)","1.03 fold enrichment (6-mer frequency, TF over GST control)",–,"1.04 fold enrichment (6-mer frequency, TF over GST control)",–,–,"1.02 fold enrichment (6-mer frequency, TF over GST control)","1.11 fold enrichment (6-mer frequency, TF over GST control)","2.46 fold enrichment (6-mer frequency, TF over GST control)",–
GTACTA,"1.12 fold enrichment (6-mer frequency, TF over GST control)","1.14 fold enrichment (6-mer frequency, TF over GST control)","1.15 fold enrichment (6-mer frequency, TF over GST control)","1.11 fold enrichment (6-mer frequency, TF over GST control)","1.08 fold enrichment (6-mer frequency, TF over GST control)","1.13 fold enrichment (6-mer frequency, TF over GST control)","1.21 fold enrichment (6-mer frequency, TF over GST control)","1.05 fold enrichment (6-mer frequency, TF over GST control)","1.13 fold enrichment (6-mer frequency, TF over GST control)","1.1 fold enrichment (6-mer frequency, TF over GST control)","1.09 fold enrichment (6-mer frequency, TF over GST control)","1.13 fold enrichment (6-mer frequency, TF over GST control)","1.09 fold enrichment (6-mer frequency, TF over GST control)","1.15 fold enrichment (6-mer frequency, TF over GST control)",–,"1.12 fold enrichment (6-mer frequency, TF over GST control)","1.21 fold enrichment (6-mer frequency, TF over GST control)"
